Columns and labels:
Assay in all cases: DAPPL (digital affinity profiling via proximity ligation, sequencing); 10 mM Tris-HCl pH 7.5, 50 mM NaCl, 1 mM DTT, 4% glycerol, room temperature, 30 min; GST-TFs on glutathione beads, 16-mer random dsDNA library, 0.1% formaldehyde crosslink after washing; high values mean tight binding
FLI1 = target: T1, FLI1 (Homo sapiens, UniProt Q01543 1-452); conditions: protein: recombinant; tags: N-terminal GST; dsDNA, one strand shown
T1 sequence: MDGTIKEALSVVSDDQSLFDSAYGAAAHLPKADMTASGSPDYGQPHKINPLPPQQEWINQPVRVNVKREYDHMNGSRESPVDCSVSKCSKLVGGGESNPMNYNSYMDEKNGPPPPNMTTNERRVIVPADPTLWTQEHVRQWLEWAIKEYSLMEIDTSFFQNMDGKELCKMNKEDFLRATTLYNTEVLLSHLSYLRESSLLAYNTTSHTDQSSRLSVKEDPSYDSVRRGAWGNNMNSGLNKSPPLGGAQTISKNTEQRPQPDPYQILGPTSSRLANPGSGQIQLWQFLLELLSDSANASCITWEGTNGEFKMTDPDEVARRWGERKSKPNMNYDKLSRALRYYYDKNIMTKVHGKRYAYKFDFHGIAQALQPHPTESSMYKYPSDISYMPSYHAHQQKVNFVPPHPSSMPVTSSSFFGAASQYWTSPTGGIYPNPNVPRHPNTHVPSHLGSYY
Procedure, shortened: (§1)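 The binding signal reported is, for every hexamer, its read frequency for a factor over its read frequency for the tag-only sample. Reads came from pools of yeast-expressed, GST-fused human transcription factors on glutathione beads, barcoded with DNA and mixed with that sample, which were incubated with 200 nmole of a random double-stranded 16-mer DNA library in Tris/NaCl/DTT/glycerol buffer at room temperature for 30 min. After washing, the pools were crosslinked with 0.1% formaldehyde, proximity-ligated with BsaI/T4 ligase for 1 h at 37 °C, PCR-amplified and sequenced on an Illumina NextSeq500.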

ELK1 = target: T2, ELK1 (Homo sapiens, UniProt P19419 1-428); conditions: protein: recombinant; tags: N-terminal GST; dsDNA, one strand shown
T2 sequence: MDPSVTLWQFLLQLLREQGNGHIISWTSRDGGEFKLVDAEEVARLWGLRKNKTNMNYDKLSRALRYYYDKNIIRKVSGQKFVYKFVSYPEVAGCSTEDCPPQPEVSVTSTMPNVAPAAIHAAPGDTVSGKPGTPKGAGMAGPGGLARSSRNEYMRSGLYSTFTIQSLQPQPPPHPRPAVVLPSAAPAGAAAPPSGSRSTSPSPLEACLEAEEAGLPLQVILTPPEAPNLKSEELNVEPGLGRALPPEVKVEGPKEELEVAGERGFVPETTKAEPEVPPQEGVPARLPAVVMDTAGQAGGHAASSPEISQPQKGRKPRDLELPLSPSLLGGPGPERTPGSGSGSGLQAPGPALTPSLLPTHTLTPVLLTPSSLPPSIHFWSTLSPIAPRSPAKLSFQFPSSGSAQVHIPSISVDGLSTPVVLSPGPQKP
Procedure, shortened: as §1

GABPA = target: T3, GABPA (Homo sapiens, UniProt Q06546 1-454); conditions: protein: recombinant; tags: N-terminal GST; dsDNA, one strand shown
T3 sequence: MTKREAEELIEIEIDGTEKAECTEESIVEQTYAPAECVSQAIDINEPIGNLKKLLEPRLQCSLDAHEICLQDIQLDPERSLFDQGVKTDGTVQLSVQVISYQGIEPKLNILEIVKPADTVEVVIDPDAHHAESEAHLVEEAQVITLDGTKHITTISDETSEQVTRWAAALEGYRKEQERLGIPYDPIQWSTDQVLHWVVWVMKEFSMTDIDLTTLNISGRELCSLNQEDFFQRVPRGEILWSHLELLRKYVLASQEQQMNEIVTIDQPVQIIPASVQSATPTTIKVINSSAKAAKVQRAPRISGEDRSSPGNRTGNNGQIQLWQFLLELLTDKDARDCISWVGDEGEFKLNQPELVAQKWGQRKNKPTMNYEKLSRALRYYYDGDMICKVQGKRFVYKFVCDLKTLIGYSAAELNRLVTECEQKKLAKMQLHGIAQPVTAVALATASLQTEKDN
Procedure, shortened: as §1

ERG = target: T4, ERG (Homo sapiens, UniProt P11308 1-479); conditions: protein: recombinant; tags: N-terminal GST; dsDNA, one strand shown
T4 sequence: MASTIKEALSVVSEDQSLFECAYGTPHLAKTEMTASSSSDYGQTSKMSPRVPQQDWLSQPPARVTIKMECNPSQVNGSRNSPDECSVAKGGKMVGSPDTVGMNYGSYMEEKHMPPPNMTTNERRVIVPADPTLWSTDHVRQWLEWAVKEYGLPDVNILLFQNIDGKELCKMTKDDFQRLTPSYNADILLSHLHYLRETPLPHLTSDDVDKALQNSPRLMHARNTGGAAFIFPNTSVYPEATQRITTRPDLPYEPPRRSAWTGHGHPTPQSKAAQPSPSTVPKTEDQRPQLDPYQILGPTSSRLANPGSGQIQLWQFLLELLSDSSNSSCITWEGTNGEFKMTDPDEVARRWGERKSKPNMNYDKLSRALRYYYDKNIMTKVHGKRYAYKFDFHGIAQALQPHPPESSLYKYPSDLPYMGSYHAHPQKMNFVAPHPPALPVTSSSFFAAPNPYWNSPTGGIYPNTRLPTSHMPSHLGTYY
Procedure, shortened: as §1

ELF1 = ELF1 (Homo sapiens, UniProt P32519 1-619); conditions: protein: recombinant; tags: N-terminal GST; dsDNA, one strand shown
Sequence of ELF1 (P32519 whole entry): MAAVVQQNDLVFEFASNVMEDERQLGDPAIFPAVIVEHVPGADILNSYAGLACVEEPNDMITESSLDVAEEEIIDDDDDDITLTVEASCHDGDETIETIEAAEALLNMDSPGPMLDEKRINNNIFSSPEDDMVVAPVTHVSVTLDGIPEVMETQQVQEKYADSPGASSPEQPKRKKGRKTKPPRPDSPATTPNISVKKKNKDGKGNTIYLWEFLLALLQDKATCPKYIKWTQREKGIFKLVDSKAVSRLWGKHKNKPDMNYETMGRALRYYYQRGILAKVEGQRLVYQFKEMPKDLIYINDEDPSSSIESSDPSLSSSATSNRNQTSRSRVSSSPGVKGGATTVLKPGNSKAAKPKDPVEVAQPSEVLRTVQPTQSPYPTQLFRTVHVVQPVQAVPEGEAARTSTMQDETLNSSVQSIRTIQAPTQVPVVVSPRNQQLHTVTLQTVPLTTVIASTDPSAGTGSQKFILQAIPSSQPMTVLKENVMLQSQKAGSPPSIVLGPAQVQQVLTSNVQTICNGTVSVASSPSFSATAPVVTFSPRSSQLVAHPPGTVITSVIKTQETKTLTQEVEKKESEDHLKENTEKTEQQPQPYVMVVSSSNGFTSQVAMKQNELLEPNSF
Procedure, shortened: as §1

EHF = target: T5, EHF (Homo sapiens, UniProt Q9NZC4 1-300); conditions: protein: recombinant; tags: N-terminal GST; dsDNA, one strand shown
T5 sequence: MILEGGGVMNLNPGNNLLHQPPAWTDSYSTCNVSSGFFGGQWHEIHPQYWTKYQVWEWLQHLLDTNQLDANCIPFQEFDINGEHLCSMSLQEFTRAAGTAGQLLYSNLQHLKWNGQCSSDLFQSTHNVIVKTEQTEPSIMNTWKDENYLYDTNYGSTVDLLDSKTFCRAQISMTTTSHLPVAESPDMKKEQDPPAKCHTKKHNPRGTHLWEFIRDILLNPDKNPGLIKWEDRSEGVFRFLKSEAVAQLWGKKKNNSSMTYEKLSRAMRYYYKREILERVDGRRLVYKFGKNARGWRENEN
Procedure, shortened: as §1

SPI1 = SPI1 (Homo sapiens, UniProt P17947 1-270); conditions: protein: recombinant; tags: N-terminal GST; dsDNA, one strand shown
Procedure, shortened: as §1

SPIB = SPIB (Homo sapiens, UniProt Q01892 1-262); conditions: protein: recombinant; tags: N-terminal GST; dsDNA, one strand shown
Sequence of SPIB (Q01892 whole entry): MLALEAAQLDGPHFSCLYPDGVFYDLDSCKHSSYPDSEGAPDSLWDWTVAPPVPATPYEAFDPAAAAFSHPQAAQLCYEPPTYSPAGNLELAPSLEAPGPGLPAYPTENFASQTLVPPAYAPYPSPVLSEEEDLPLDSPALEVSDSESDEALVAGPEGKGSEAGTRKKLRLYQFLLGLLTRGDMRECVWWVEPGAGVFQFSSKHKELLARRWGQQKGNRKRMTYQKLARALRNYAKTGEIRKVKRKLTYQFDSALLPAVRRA
Procedure, shortened: as §1

ELK3 = target: T6, ELK3 (Homo sapiens, UniProt P41970 1-407); conditions: protein: recombinant; tags: N-terminal GST; dsDNA, one strand shown
T6 sequence: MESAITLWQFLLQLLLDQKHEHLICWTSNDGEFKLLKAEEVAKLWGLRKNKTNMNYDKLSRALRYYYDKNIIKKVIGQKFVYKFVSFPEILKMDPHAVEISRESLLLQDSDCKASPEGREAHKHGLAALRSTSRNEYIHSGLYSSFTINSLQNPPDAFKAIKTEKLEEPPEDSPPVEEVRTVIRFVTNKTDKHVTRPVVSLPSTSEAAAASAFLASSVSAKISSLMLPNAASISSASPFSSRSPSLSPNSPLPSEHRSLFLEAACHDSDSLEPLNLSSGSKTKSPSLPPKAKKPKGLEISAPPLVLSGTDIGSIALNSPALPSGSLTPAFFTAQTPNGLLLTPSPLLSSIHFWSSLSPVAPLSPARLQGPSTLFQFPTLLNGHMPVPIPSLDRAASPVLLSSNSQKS
Procedure, shortened: as §1

FEV = target: T7, FEV (Homo sapiens, UniProt Q99581 1-238); conditions: protein: recombinant; tags: N-terminal GST; dsDNA, one strand shown
T7 sequence: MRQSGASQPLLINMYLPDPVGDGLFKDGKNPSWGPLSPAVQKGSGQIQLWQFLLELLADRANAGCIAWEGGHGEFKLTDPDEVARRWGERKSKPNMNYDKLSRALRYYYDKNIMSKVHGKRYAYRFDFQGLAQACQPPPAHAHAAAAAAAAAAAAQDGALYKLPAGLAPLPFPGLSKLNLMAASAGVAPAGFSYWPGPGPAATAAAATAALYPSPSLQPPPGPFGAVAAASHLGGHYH
Procedure, shortened: as §1

ETV5 = ETV5 (Homo sapiens, UniProt P41161 1-510); conditions: protein: recombinant; tags: N-terminal GST; dsDNA, one strand shown
Sequence of ETV5 (P41161 whole entry): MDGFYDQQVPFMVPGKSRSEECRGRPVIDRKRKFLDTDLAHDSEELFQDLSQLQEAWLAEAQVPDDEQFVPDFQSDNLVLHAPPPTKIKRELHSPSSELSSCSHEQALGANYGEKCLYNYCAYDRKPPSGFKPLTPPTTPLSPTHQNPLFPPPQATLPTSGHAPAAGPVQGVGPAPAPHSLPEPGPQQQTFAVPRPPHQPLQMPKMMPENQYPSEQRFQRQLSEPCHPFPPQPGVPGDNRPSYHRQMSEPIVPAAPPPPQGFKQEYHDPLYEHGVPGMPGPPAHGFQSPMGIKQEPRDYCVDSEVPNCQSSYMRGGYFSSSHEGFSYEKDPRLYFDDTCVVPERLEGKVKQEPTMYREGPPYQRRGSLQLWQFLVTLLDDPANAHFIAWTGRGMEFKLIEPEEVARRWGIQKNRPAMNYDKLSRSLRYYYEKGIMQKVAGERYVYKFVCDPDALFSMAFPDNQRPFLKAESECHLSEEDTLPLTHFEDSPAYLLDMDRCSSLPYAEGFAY
Procedure, shortened: as §1

HSF1 = HSF1 (Homo sapiens, UniProt Q00613 1-529); conditions: protein: recombinant; tags: N-terminal GST; chain copies: 3; dsDNA, one strand shown
Sequence of HSF1 (Q00613 whole entry): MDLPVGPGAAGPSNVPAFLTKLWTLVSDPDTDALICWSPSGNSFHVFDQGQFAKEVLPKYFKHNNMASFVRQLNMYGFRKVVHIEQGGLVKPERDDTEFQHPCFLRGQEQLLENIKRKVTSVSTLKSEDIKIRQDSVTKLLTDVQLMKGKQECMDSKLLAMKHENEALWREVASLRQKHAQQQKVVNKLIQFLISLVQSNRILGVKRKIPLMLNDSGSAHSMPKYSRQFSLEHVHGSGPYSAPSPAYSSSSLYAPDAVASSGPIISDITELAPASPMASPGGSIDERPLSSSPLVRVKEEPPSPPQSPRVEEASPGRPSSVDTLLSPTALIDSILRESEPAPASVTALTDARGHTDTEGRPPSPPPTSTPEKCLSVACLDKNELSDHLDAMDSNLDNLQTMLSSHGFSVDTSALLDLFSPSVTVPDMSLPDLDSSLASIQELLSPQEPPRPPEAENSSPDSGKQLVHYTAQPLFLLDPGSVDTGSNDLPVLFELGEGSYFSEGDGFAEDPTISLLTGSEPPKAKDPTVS
Procedure, shortened: as §1

SPIC = target: T8, SPIC (Homo sapiens, UniProt Q8N5J4 1-248); conditions: protein: recombinant; tags: N-terminal GST; dsDNA, one strand shown
T8 sequence: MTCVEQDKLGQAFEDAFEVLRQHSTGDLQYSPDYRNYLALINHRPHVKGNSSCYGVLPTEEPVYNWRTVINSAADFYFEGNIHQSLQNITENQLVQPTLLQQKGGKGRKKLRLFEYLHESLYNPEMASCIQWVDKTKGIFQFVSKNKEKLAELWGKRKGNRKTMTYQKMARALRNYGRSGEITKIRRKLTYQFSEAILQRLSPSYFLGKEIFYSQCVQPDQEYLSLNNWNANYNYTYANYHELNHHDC
Procedure, shortened: as §1

ELF4 = ELF4 (Homo sapiens, UniProt Q99607 1-663); conditions: protein: recombinant; tags: N-terminal GST; dsDNA, one strand shown
Sequence of ELF4 (Q99607 whole entry): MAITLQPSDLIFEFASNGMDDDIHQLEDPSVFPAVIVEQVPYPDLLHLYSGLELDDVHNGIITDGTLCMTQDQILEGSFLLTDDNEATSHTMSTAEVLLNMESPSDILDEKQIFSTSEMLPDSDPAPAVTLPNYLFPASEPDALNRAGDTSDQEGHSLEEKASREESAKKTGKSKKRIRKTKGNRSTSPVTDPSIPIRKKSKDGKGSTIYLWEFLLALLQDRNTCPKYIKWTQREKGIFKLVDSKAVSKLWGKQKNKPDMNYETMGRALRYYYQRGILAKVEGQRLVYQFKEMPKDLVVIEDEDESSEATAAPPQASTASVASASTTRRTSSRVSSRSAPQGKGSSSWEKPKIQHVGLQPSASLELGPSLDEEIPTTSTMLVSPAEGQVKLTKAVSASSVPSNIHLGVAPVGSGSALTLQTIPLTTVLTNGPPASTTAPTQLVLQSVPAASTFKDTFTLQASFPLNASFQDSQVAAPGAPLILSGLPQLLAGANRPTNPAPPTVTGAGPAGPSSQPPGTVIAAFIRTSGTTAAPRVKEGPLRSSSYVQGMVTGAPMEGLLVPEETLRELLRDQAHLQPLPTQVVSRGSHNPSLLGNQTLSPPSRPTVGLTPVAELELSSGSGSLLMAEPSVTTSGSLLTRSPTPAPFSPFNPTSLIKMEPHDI
Procedure, shortened: as §1

ELK4 = target: T9, ELK4 (Homo sapiens, UniProt P28324-2 1-405); conditions: protein: recombinant; tags: N-terminal GST; dsDNA, one strand shown
T9 sequence: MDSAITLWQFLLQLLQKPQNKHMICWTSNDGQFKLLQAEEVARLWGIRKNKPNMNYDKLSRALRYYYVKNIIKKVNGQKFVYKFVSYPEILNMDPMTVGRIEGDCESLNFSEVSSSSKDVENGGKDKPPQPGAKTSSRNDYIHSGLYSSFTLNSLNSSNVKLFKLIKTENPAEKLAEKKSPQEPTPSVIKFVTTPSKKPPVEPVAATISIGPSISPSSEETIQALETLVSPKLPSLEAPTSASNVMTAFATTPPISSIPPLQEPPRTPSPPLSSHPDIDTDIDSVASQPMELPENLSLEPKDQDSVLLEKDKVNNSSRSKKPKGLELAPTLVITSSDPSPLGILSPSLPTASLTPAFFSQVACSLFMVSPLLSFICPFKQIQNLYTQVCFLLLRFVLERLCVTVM
Procedure, shortened: as §1

ETV2 = target: T10, ETV2 (Homo sapiens, UniProt O00321 1-342); conditions: protein: recombinant; tags: N-terminal GST; dsDNA, one strand shown
T10 sequence: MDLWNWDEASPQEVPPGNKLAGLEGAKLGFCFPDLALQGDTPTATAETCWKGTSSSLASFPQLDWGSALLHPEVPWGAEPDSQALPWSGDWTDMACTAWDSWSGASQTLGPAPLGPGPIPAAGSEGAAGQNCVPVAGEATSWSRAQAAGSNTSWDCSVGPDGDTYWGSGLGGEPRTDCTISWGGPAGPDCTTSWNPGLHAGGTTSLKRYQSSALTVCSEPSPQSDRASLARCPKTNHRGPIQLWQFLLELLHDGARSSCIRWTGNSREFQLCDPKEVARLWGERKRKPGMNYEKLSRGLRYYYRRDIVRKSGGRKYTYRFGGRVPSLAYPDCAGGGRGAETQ
Procedure, shortened: as §1

ELF3 = target: T11, ELF3 (Homo sapiens, UniProt P78545 1-371); conditions: protein: recombinant; tags: N-terminal GST; dsDNA, one strand shown
T11 sequence: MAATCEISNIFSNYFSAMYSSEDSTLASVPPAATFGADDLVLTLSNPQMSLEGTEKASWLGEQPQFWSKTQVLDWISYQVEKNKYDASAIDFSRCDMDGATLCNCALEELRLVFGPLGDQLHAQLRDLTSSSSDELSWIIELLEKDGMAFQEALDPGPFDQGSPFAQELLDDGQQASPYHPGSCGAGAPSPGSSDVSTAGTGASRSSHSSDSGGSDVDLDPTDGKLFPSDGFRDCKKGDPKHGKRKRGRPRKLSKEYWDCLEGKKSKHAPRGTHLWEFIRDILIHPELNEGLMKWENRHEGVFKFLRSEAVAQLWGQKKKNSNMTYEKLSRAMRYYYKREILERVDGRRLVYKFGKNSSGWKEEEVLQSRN
Procedure, shortened: as §1

CRX = CRX (Homo sapiens, UniProt O43186 1-299); conditions: protein: recombinant; tags: N-terminal GST; dsDNA, one strand shown
Sequence of CRX (O43186 whole entry): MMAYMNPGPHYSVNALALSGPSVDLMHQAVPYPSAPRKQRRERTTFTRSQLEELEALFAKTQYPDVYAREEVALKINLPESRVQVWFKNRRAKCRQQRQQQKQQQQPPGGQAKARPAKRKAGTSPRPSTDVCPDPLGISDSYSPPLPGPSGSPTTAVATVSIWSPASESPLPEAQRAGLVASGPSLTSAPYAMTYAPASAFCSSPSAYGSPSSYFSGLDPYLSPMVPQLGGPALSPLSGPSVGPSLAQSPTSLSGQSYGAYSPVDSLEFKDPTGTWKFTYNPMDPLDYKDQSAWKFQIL
Procedure, shortened: as §1

ETV1 = ETV1 (Homo sapiens, UniProt P50549 1-477); conditions: protein: recombinant; tags: N-terminal GST; dsDNA, one strand shown
Sequence of ETV1 (P50549 whole entry): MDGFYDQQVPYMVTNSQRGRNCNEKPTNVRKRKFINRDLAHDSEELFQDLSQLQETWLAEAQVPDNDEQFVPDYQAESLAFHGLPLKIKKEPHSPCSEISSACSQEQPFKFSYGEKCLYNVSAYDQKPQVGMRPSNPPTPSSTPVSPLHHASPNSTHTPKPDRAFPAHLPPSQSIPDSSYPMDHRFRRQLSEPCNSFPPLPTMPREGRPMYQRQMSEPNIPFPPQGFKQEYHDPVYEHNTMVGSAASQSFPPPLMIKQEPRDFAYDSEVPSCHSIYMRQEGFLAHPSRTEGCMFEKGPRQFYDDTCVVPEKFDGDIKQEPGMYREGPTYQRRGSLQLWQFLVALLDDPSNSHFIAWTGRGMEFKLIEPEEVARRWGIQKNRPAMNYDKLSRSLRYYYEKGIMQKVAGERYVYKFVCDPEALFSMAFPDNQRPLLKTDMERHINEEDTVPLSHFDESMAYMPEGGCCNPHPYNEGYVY
Procedure, shortened: as §1

CGTCTA
binding signal (FLI1): 1.15 fold enrichment (6-mer frequency, TF over GST control)
binding signal (ELK1): 1.26 fold enrichment (6-mer frequency, TF over GST control)
binding signal (GABPA): 1.31 fold enrichment (6-mer frequency, TF over GST control)
binding signal (ERG): 1.37 fold enrichment (6-mer frequency, TF over GST control)
binding signal (ELF1): 1.31 fold enrichment (6-mer frequency, TF over GST control)
binding signal (EHF): 1.27 fold enrichment (6-mer frequency, TF over GST control)
binding signal (SPI1): 1.25 fold enrichment (6-mer frequency, TF over GST control)
binding signal (SPIB): 1.37 fold enrichment (6-mer frequency, TF over GST control)
binding signal (ELK3): 1.25 fold enrichment (6-mer frequency, TF over GST control)
binding signal (FEV): 1.24 fold enrichment (6-mer frequency, TF over GST control)
binding signal (ETV5): 1.31 fold enrichment (6-mer frequency, TF over GST control)
binding signal (HSF1): 1.52 fold enrichment (6-mer frequency, TF over GST control)
binding signal (SPIC): 1.16 fold enrichment (6-mer frequency, TF over GST control)
binding signal (ELF4): 1.4 fold enrichment (6-mer frequency, TF over GST control)
binding signal (ELK4): 1.34 fold enrichment (6-mer frequency, TF over GST control)
binding signal (ETV2): 1.29 fold enrichment (6-mer frequency, TF over GST control)
binding signal (ELF3): 1.29 fold enrichment (6-mer frequency, TF over GST control)
binding signal (CRX): 1.28 fold enrichment (6-mer frequency, TF over GST control)
binding signal (ETV1): 1.36 fold enrichment (6-mer frequency, TF over GST control)

From article PMC7862700, “An all-to-all approach to the identification of sequence-specific readers for epigenetic DNA modifications on cytosine”
